From PubChem BioAssay AID602393 (Broad Institute, 2012)
Screen size: about 350,000 compounds; about 7,000 (2%) were called active. The full list was thinned out, with actives kept by preference. A number with no mark means an inactive call. Cut-off read from the data, not from the text of the source: active = activation above about 40%; inconclusive = no clear call, values can overlap the other calls; inactive = below that.

Assay: Bmi1 luciferase reporter increase in mESCs, primary screen, esBAF inhibitor project, mouse ES cells, Bmi1 luciferase knock-in, single point (AID 602393);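 note: 0% = median of the plate's neutral control wells and 100% = double that signal; a rise in the Bmi1 reporter signal indicates esBAF inhibition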
Settings: 24 h, at 12.5 µM, stronger effect = higher value, 100% = twice the neutral-well signal

Row | Compound | reporter increase
1 | O=C(N[C@H]1CC[C@@H](CCNS(=O)(=O)c2cccc(Cl)c2)O[C@@H]1CO)c1ccncc1 | 0.826%
2 | COc1ccc(S(=O)(=O)N(C)C[C@@H]2Oc3ncc(C#Cc4ccc(F)cc4)cc3C(=O)N([C@H](C)CO)C[C@@H]2C)cc1 | 3.53%
3 | C/C(CC1CC(C)(C)OC1=O)=N/Nc1nc(-c2ccccc2)cs1 (stereo unspecified) | 46.1% (active)
4 | CC(C)n1c(=O)[nH]c2cc(C(=O)Nc3ccccc3)ccc21 | 46.7% (active)
5 | C/C=C/c1ccc([C@H]2[C@@H](CO)N(C(C)=O)[C@H]2CNC(=O)c2ccncc2)cc1 | 2.82%
6 | CCOC(=O)c1ccc(NC(=O)CNC(=O)c2ccco2)cc1 | -2.33%
7 | O=C(C[C@H]1C=C[C@H](NC(=O)Nc2ccc(C(F)(F)F)cc2)[C@@H](CO)O1)NCCN1CCCC1 | 3.94%
8 | COc1ccc(CN(C)C[C@H]2OCCCC[C@@H](C)Oc3ccc(NS(C)(=O)=O)cc3C(=O)N([C@@H](C)CO)C[C@H]2C)cc1 | -3.35%
9 | Cc1noc(C)c1S(=O)(=O)N(C)C[C@H]1Oc2ccc(NC(=O)Cc3ccccc3)cc2CC(=O)N([C@@H](C)CO)C[C@H]1C | 6.49%
10 | O=C(C[C@H]1CC[C@H](NC(=O)c2ccc3c(c2)OCO3)[C@H](CO)O1)NCc1ccc(Oc2ccccc2)cc1 | -8.21%
11 | Cc1ccc(-c2csc(NC(=O)c3cccs3)n2)cc1 | 53.5% (active)
12 | CCCNC(=O)N1C[C@H]2[C@@H](c3ccccc31)[C@@H](CO)N2C(=O)NCCC | -2.97%
13 | CC(C)NC(=O)N[C@@H]1CC[C@H](CC(=O)NCCN2CCCC2)O[C@@H]1CO | -2.08%
14 | C[C@@H]1CN([C@H](C)CO)C(=O)c2cc(-c3ccccc3F)cnc2O[C@H]1CN(C)C(=O)NC1CCCCC1 | -2.88%
15 | C[C@@H]1CCCCO[C@H](CN(C)C(=O)CCC(F)(F)F)[C@H](C)CN([C@@H](C)CO)C(=O)c2cc(NC(=O)CCCCCC(=O)Nc3ccccc3N)ccc2O1 | 1.1%
16 | O=C(N/N=C/c1c[nH]c2ccccc12)c1ccccc1O | 51.9% (active)
17 | O=C(CN1CCCSc2ccccc21)N1CCN(S(=O)(=O)c2cccc(F)c2)CC1 | 2.16%
18 | COCc1cn(CC[C@H]2CC[C@H](NC(=O)Cc3cccnc3)[C@H](CO)O2)nn1 | 1.37%
19 | CCOC(=O)Cc1csc(NC(NC(=O)OCC)(C(F)(F)F)C(F)(F)F)n1 | -0.744%
20 | CCn1c(=N)n(CC(=O)c2cccc(OC)c2)c2ccccc21 | 64.8% (active)
21 | CCCC(=O)Nc1ccc2c(c1)C(=O)N(C)[C@@H]1CC[C@H](CC(=O)NCCN3CCCCC3)O[C@@H]1CO2 | 0.938%
22 | O=C(C1CCC1)N1C[C@H]2[C@@H](c3ccccc31)[C@H](CO)N2C(=O)Nc1cccc(F)c1 | -1.72%
23 | C[C@H](CO)N1C[C@H](C)[C@@H](CN(C)S(=O)(=O)c2ccc(Cl)cc2)Oc2ccc(NS(C)(=O)=O)cc2CC1=O | -2.32%
24 | O=C(CN1CCOCC1)N[C@@H]1CC[C@@H](CCNC(=O)C2CCCCC2)O[C@@H]1CO | 0.276%
25 | C#CCSc1nnc(-c2sc3ccccc3c2Cl)o1 | 51% (active)
26 | COc1ccc(CNC(=O)c2ccc3oc(C(C)C)nc3c2)cc1 | 47.5% (active)

Row | Compound | reporter increase
27 | CCn1nnc(NC(=O)c2c(OC)cccc2OC)n1 | 1.33%
28 | COc1ccc(NC(=O)N(C)C[C@H]2OCCCC[C@H](C)Oc3ccc(NS(C)(=O)=O)cc3C(=O)N([C@H](C)CO)C[C@@H]2C)cc1 | 3.29%
29 | O=C(NC1CCCC1)c1cc(-c2ccccc2)on1 | 18.8%
30 | CCCNC(=O)N(C)C[C@H]1Oc2ncc(C#C[C@@H](C)O)cc2C(=O)N([C@@H](C)CO)C[C@@H]1C | -6.34%
31 | COCC(=O)N1C[C@@H]2[C@H](c3ccccc31)[C@@H](CO)N2C(=O)C1CC1 | -6.95%
32 | CCOc1cccc(C(=O)Nc2cnn(Cc3ccccc3)c2)c1 | 13%
33 | O=C(Cc1ccc(F)cc1)N/N=C/c1ccc2c(c1)OCO2 | 52.6% (active)
34 | CC(C)c1nc2cc(C(=O)NC(C)c3cnn(C)c3)ccc2o1 (stereo unspecified) | 3.1%
35 | CS(=O)(=O)Nc1cccc(C2=NN(C(=O)c3cccc(F)c3)C(c3cccs3)C2)c1 (stereo unspecified) | 5.14%
36 | CN(C)c1ccc(CSc2ccccc2)cc1 | 75.8% (active)
37 | Cc1ccc(OCC(=O)Nc2ccc(N3CCN(C(=O)c4ccco4)CC3)cc2)c(C)c1 | 0.555%
38 | CCCNC(=O)NC[C@H]1[C@H](c2ccc(C3=CCCCC3)cc2)[C@H](CO)N1C(C)=O | -2.67%
39 | C[C@H](CO)N1C[C@H](C)[C@H](CN(C)S(=O)(=O)c2ccccc2)Oc2cc(Br)ccc2S1(=O)=O | 3.8%
40 | C[C@H](CO)N1C[C@H](C)[C@H](CN(C)C(=O)c2ccncc2)Oc2cc(C#CC3(O)CCCC3)ccc2S1(=O)=O | 2.01%
41 | COc1ccccc1-c1nnc(SCC(=O)N2CC(C)CC(C)C2)o1 (stereo unspecified) | 0.0545%
42 | COc1ccccc1/C=C/C(=O)NC1CC2CCC1C2 (stereo unspecified) | 28.1%
43 | Cc1nn(C(=O)c2ccoc2C)c(N)c1-c1ccccc1 | 78.5% (active)
44 | C[C@@H]1CN([C@H](C)CO)C(=O)Cc2cc(NC(=O)C3CCCCC3)ccc2O[C@@H]1CN(C)S(C)(=O)=O | -5.11%
45 | O=S(=O)(Nc1ccc2cn[nH]c2c1)c1ccccc1 | -0.15%
46 | COc1ccc(C2CC(c3cccc(OC)c3)=NN2c2ccc(S(N)(=O)=O)cc2)cc1 (stereo unspecified) | 4.76%
47 | C[C@@H]1CN([C@@H](C)CO)C(=O)c2cc(NS(=O)(=O)c3cn(C)cn3)ccc2O[C@@H](C)CCCCO[C@H]1CN(C)S(=O)(=O)c1cccs1 | -0.192%
48 | Cc1ccc(OCC(=O)NCCCNC(=O)c2cccnc2)cc1C | -1.38%
49 | COc1cccc(/C(C)=N/Nc2ncc(Cl)cc2Cl)c1 | 54% (active)
50 | COC(=O)c1c(C)[nH]c(C(=O)NCCc2ccc(S(N)(=O)=O)cc2)c1C | -4.52%
51 | COCC(=O)N1C[C@@H](C)[C@H](OC)CN(C)C(=O)c2ccc(NC(=O)c3ccc(F)cc3)cc2OC[C@H]1C | -1.39%
